From PubChem
MARV entry inh = Marburg virus entry inhibition; Marburg virus pseudotyped entry inhibition, cell reporter; Potency, µM (doses to about 37.8 µM), for the others: at the top dose activity change, negative = inhibition, usual class: inhibitors; 300,000 tested, 1.8% active; calls by dose curve; tested in HEK293 cells; also: potency is read from the fitted curve at half-maximal effect
FMDV inh = foot and mouth disease virus antiviral activity | FMDV antiviral cell-based qHTS | Potency, µM (doses to about 57.9 µM), without a hit: top-dose activity change, negative = inhibition, most hits filed as inhibitors | 410,000 tested, 1.2% active | AID 1159524; calls by dose curve; tested in HEK293T cells; also: read-out not given here; potency is read from the fitted curve at half-maximal effect; nearly all actives have a fitted effect of over 45% in size
Vaccinia mCherry = vaccinia inhibition (mCherry reporter). Potency, µM (highest dose often 36.5 µM), inactives show top-dose activity change, negative = inhibition, actives largely listed as inhibitors. 310,000 tested, 0.63% active. AID 720579. Vaccinia virus mCherry reporter infection, fluorescence; calls by dose curve; tested in A549 cells; also: potency is read from the fitted curve at half-maximal effect; nearly all actives have a fitted effect of over 35% in size
HCMV antiviral = inhibitors of human cytomegalovirus; HFF cells, HCMV-luciferase reporter, 72 h; hits give low values; activity change, negative = inhibition, % at 57.5 µM; AID 1259415; 410,000 tested, 4.5% active; in the data active = activity change below about -60%; inconclusive = no clear call, values can overlap the other calls; inactive = above about -39%
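After 16 h attachment at 37C, HFF cells received test compound and HCMV-luciferase (1 PFU/cell); reporter luminescence read 72 h later, data normalized against buffer-only and known inhibitor Salinomycin.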
VACV Venus inh = inhibitors of vaccinia virus (Venus reporter); Vaccinia virus Venus reporter expression, fluorescence; Potency, µM (doses to about 36.5 µM), inactives show at the highest dose activity change, negative = inhibition, most hits filed as inhibitors; 330,000 tested, 0.46% active; AID 720580; calls by dose curve; tested in A549 cells; also: potency is read from the fitted curve at half-maximal effect; nearly all actives have a fitted effect of over 30% in size
LASV entry inh = blocks Lassa virus binding to or entry into cells; Lassa virus pseudotype entry inhibition, cell reporter; Potency, µM (highest dose often 37.9 µM), without a hit: at the top dose activity change, negative = inhibition, most hits filed as inhibitors; 300,000 tested, 1.2% active; AID 540256; calls by dose curve; tested in HEK293 cells; also: potency is read from the fitted curve at half-maximal effect; nearly all actives have a fitted effect of over 50% in size
Active calls of the source: *; i = inactive; ? = inconclusive; . = no result shown; [ ] = remark or other dose. An excerpt weighted towards active compounds, which were near 6.5% of everything screened. % is scaled to controls: 0 for no effect and ±100 for the full control effect.

SMILES | MARV entry inh | FMDV inh | Vaccinia mCherry | HCMV antiviral | VACV Venus inh | LASV entry inh
CCC(C)n1c(=N)c(C(=O)NCc2ccccc2)cc2c(=O)n3cc(C)ccc3nc21 (stereo not given) | 1.0%[46.1 µM] | -10.9% | -15.4% | -73.3* | -13.6% | 0.6%[46.1 µM]
CCN(CC)c1cc(C)c2cc(NC(=O)c3ccccc3OC)ccc2n1 | ? | -15.0% | -18.5% | -60.2* | ? | ?
O=C(N/N=C/c1cc(Cl)ccc1O)c1ccccc1Br | . | 19.4% | . | -100.1* | . | .
O=C(N/N=C/c1ccccn1)c1cc(-c2ccc(Cl)cc2)nc2ccccc12 | ? | ? | -14.3% | 9.4 | -11.3% | ?
COc1cccc(OC)c1C(=O)Oc1ccc2c(c1)O/C(=C\c1ccncc1)C2=O | 7.08µM* | ? | ? | -75.1* | ? | 5.2%
CCCOC(=O)Nc1nc(-c2ccc(C)cc2)c(C)s1 | 0.3%[46.1 µM] | 20.4% | i | ? | -6.6% | 11.2µM*
CCCc1c(-c2ccc(Cl)cc2)ncn1CCc1ccccc1OC | . | 28.2µM* | -21.8% | -61.1* | -21.6% | .
COc1cc(-c2ccc(Cl)cn2)cc2c1OCCN(C(=O)c1ccccc1-n1cccn1)C2 | . | -8.7% | -19.6% | . | -9.0% | .
CCNC(=O)c1sc2ncnc(NCCCN3CCOCC3)c2c1C | . | -4.4% | 0.1% | . | 14.4% | .
OC(c1ccc(Cl)cc1)c1nnc(Nc2ccc(F)c(Cl)c2)s1 (stereo not given) | . | . | . | -63.3* | . | .
COc1ccc(C2CC(c3cccc(C(F)(F)F)c3)=NN2c2ccc(S(N)(=O)=O)cc2)cc1 (stereo not given) | . | 0.0% | ? | -101.0* | ? | .
COC(=O)c1ccc(NCc2c(O)ccc(O)c2Br)cc1Cl | ? | ? | -17.6% | -28.0 | 3.3% | -16.5%
COc1ccc(-c2coc3c(CN4CCCCC4C)c(O)ccc3c2=O)cc1 (stereo not given) | . | 0.3% | . | ? | . | .
COC(=O)[C@@H]1C[C@@H](NC(=O)c2ccc(C(F)(F)F)cc2)CN1Cc1cccc(O)c1 | . | 9.5% | -1.7% | . | 0.8% | .
O=C(CC1(O)C(=O)N(CCc2ccccc2)c2ccc(Br)cc21)c1ccccc1O (stereo not given) | -27.1%[46.1 µM] | 6.3% | -7.9% | -76.6* | -21.3% | ?
Cc1ccccc1S(=O)(=O)Cc1ccc(C(=O)N2CCN(c3cccc(Cl)c3)CC2)o1 | ? | -9.2% | -18.7% | -32.0 | -10.1% | ?
COc1cc(SC)ccc1C(=O)N1CCN(Cc2ccccc2)CC1 | -20.3% | -23.1% | . | 49.8 | . | ?
CCN1CCCC1CNC(=O)c1cnn(-c2nccc(-c3ccccc3OC)n2)c1-c1ccco1 (stereo not given) | . | -5.8% | -14.1% | . | 0.0% | .
COc1cc2nc(N(C)C)nc(N)c2cc1OC | ? | 0.0% | . | -93.6* | -37.8% | -15.4%
CCOC(=O)Cn1nnnc1C(C(C)C)N(Cc1cccs1)Cc1cc2cc(C)ccc2[nH]c1=O (stereo not given) | 9.2µM* | ? | . | -11.0 | . | ?
Cc1cc(C(=O)COC(=O)c2ccc3c(c2)OCO3)c(C)n1Cc1cccs1 | -25.5% | -14.2% | . | -19.3 | . | ?
CCCN(CCC)c1ccc(/C=C/c2ccnc3ccccc23)cc1 | . | . | -12.9% | . | 45.1% | .
Cc1c(Cl)cccc1-n1c(SCC(=O)NCc2ccccc2Cl)nnc1-c1ccncc1 | -17.4% | -24.6% | . | -101.9* | . | 15.5%
COc1ccc(C2C(C#N)=C(N)N(c3sc4c(c3C#N)CCCC4)C3=C2C(=O)CC(C)(C)C3)cc1 (stereo not given) | ? | -13.0% | . | . | . | ?
Cc1cccc(C(=O)N2c3ncnn3C3(CCCCC3)[C@@H]3CCCC[C@@H]32)c1 | -19.2%[46.1 µM] | 0.0% | -14.4% | -7.3 | -9.6% | 0.5%[46.1 µM]
O=C(c1ccncc1)N1CCC2(CCC(CNC(=O)C3(N4CCOCC4)CCCCC3)O2)CC1 (stereo not given) | . | -3.8% | 5.1% | . | 10.4% | .
Cc1ccc(S(=O)(=O)Nc2cc(=O)[nH]c(SCc3ccccc3Cl)n2)cc1 | ? | ? | -3.1% | -66.4* | ? | ?
Cc1nnc(NC(=O)C2CCN(C(=O)c3ccsc3)CC2)s1 | . | . | -7.5% | . | -12.1% | .
Cc1nc2ccccc2c(=O)n1Cc1ccco1 | . | -6.0% | . | -2.0 | . | .
COc1ccccc1C(CC(=O)c1ccccc1)C(=O)c1ccccc1 (stereo not given) | . | -3.6% | -8.3% | -17.4 | -11.0% | .
